Experimental data published in PubChem BioAssay AID1159580 (chemical genetic matrix, 2015).
The campaign covered roughly 5,500 compounds. About 2,000 (36%) were called active. Roughly 18% stayed inconclusive and do not appear here. No stated cut-off is given here; in the data, active means normalized growth mostly below about 0.91 (no sharp cut-off); inconclusive means no clear call, values can overlap the other calls; inactive means mostly above about 0.92. The list shows a part of the results.

Experiment: chemical genetic growth profiling, strain panel (AID 1159580);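 further: tested at 20 µM; growth read once vehicle control cultures reached saturation at 30 °C; 1 = growth at the plate median or of vehicle wells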
Conditions: S. cerevisiae deletion strains, growth OD
[1] = locus YAL040C, strain CLN3, stronger effect = lower value
[2] = locus YDR363W, strain ESC2, stronger effect = lower value
[3] = locus YER002W, strain NOP16, stronger effect = lower value
[4] = locus YNL128W, strain TEP1, stronger effect = lower value
[5] = locus YNL153C, strain GIM3, stronger effect = lower value
[6] = locus YNL175C, strain NOP13, stronger effect = lower value
[7] = locus YNL197C, strain WHI3, stronger effect = lower value
[8] = locus YNL224C, strain SQS1, stronger effect = lower value
[9] = locus YNL322C, strain KRE1, stronger effect = lower value
[10] = locus YOR083W, strain WHI5 (second series), stronger effect = lower value

Measured: normalized growth

CC(=O)N[C@@H](Cc1c[nH]c2ccccc12)C(=O)OCc1cc(C(F)(F)F)cc(C(F)(F)F)c1
inactive: locus YAL013W, strain DEP1, stronger effect = lower value 0.999 | [1] 1.02 | [2] 1.01 | [3] 1 | locus YMR263W, strain SAP30, stronger effect = lower value 0.994 | [4] 1.03 | [5] 0.969 | [6] 0.985 | [7] 0.994 | [8] 0.994 | [9] 1.01 | [10] 1.03

C#CCN[C@H](C)Cc1ccccc1
inactive: [1] 1 | locus YCL061C, strain MRC1 (second series), stronger effect = lower value 0.992 | locus YDR150W, strain NUM1, stronger effect = lower value 0.997 | [2] 1.01 | [3] 0.996 | locus YGR078C, strain PAC10, stronger effect = lower value 0.987 | locus YJR075W, strain HOC1, stronger effect = lower value 0.994 | [4] 0.998 | [5] 1 | [6] 0.997 | [7] 0.982 | [8] 0.995 | [9] 0.998 | [10] 1.03 | locus YPL241C, strain CIN2, stronger effect = lower value 0.999
